{"source": "paper PMC8384837", "about": "“Expanding the binding specificity for RNA recognition by a PUF domain”", "test_in_all_cases": "yeast three-hybrid, YBZ-1, SC-Leu-His + 0.5 mM 3-AT, 4 days", "conditions_in_all_cases": "tags: N-Gal4 AD-HA kept; label: inside an RPR1-promoter hybrid RNA with tandem MS2 sites; ssRNA", "key": {"[1]": {"molecular_target": "PUM1 PUF domain R5-TYF (Homo sapiens, UniProt Q14671 828-1176, C1007T;R1008Y;Q1011F)", "in_short": "(§1)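 Pumilio-1 PUF domain libraries, randomized at the three base-contacting residues of each repeat, were co-expressed with matching RNA elements from a centromeric plasmid in strain YBZ-1, which carries a LexA–MS2 coat fusion and a HIS3 reporter. Transformants grew for four days on SC-Leu (input) or on SC-Leu-His + 0.5 mM 3-AT (selection), and the repeat regions were PCR-amplified and Illumina-sequenced. The interaction score is the log change in variant frequency from input to selection. That logarithm is base 2, with a pseudocount of 1 where a variant was absent.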"}, "[2]": {"molecular_target": "PUM1 PUF domain R5-PLK (Homo sapiens, UniProt Q14671 828-1176, C1007P;R1008L;Q1011K)", "in_short": "as §1"}, "[3]": {"molecular_target": "PUM1 PUF domain R5-TRS (Homo sapiens, UniProt Q14671 828-1176, C1007T;Q1011S)", "in_short": "as §1"}, "[4]": {"molecular_target": "PUM1 PUF domain R3-SIR (Homo sapiens, UniProt Q14671 828-1176, C935S;R936I;Q939R)", "in_short": "as §1"}, "[5]": {"molecular_target": "PUM1 PUF domain R3-VFW (Homo sapiens, UniProt Q14671 828-1176, C935V;R936F;Q939W)", "in_short": "as §1"}, "[6]": {"molecular_target": "PUM1 PUF domain R3-RTK (Homo sapiens, UniProt Q14671 828-1176, C935R;R936T;Q939K)", "in_short": "as §1"}, "[7]": {"molecular_target": "PUM1 PUF domain R1-NYS (Homo sapiens, UniProt Q14671 828-1176, S863N;R864Y;Q867S)", "in_short": "as §1"}, "[8]": {"molecular_target": "T1, PUM1 PUF domain R6-CWI (Homo sapiens, UniProt Q14671 828-1176, N1043C;Y1044W;Q1047I)", "T1 sequence": "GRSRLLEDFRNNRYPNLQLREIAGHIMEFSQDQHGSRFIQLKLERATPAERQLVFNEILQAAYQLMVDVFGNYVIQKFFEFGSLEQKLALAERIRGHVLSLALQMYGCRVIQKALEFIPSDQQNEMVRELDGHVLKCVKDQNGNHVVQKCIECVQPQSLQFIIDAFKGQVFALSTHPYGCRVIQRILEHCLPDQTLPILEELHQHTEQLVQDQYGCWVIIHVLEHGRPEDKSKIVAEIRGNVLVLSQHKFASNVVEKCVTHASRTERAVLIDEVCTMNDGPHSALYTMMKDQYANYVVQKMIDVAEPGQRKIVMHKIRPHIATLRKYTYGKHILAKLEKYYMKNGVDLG", "in_short": "as §1"}, "[9]": {"molecular_target": "PUM1 PUF domain R5-YNG (Homo sapiens, UniProt Q14671 828-1176, C1007Y;R1008N;Q1011G)", "in_short": "as §1"}, "[10]": {"molecular_target": "PUM1 PUF domain R3-CRA (Homo sapiens, UniProt Q14671 828-1176, Q939A)", "in_short": "as §1"}, "[11]": {"molecular_target": "PUM1 PUF domain R8-IRR (Homo sapiens, UniProt Q14671 828-1176, N1122I;Y1123R;Q1126R)", "in_short": "as §1"}, "[12]": {"molecular_target": "PUM1 PUF domain R4-PHT (Homo sapiens, UniProt Q14671 828-1176, N971P;Q975T)", "in_short": "as §1"}, "[13]": {"molecular_target": "T2, PUM1 PUF domain R6-CFM (Homo sapiens, UniProt Q14671 828-1176, N1043C;Y1044F;Q1047M)", "T2 sequence": "T1 sequence with W217F, I220M", "in_short": "as §1"}, "[14]": {"molecular_target": "PUM1 PUF domain R3-LYM (Homo sapiens, UniProt Q14671 828-1176, C935L;R936Y;Q939M)", "in_short": "as §1"}, "[15]": {"molecular_target": "PUM1 PUF domain R8-RHK (Homo sapiens, UniProt Q14671 828-1176, N1122R;Y1123H;Q1126K)", "in_short": "as §1"}, "[16]": {"molecular_target": "PUM1 PUF domain R1-YFR (Homo sapiens, UniProt Q14671 828-1176, S863Y;R864F;Q867R)", "in_short": "as §1"}, "[17]": {"molecular_target": "PUM1 PUF domain R1-CCK (Homo sapiens, UniProt Q14671 828-1176, S863C;R864C;Q867K)", "in_short": "as §1"}, "[18]": {"molecular_target": "PUM1 PUF domain R8-KFS (Homo sapiens, UniProt Q14671 828-1176, N1122K;Y1123F;Q1126S)", "in_short": "as §1"}, "[19]": {"molecular_target": "PUM1 PUF domain R5-RKD (Homo sapiens, UniProt Q14671 828-1176, C1007R;R1008K;Q1011D)", "in_short": "as §1"}, "[20]": {"molecular_target": "PUM1 PUF domain R7-RYP (Homo sapiens, UniProt Q14671 828-1176, S1079R;N1080Y;E1083P)", "in_short": "as §1"}}, "note": "Residue numbers refer to the chain shown, from its start."}
{"sequence": "GGCUAGAACUAGUGGAUCCCCCGGCGCCCGGCGGCUCGAGCCCGGGUAAGUGUUAAUAGUCUGCAUGCCGCCGGGCGCCAUGCCUGCAGGUCGACUCUAGAAAACAUG", "values": [{"measurement": "binding signal", "setting": "[1]", "value": "1.26 log2 enrichment (interaction score)"}, {"measurement": "binding signal", "setting": "[2]", "value": "2.84 log2 enrichment (interaction score)"}, {"measurement": "binding signal", "setting": "[3]", "value": "3.03 log2 enrichment (interaction score)"}]}
{"sequence": "GGCUAGAACUAGUGGAUCCCCCGGCGCCCGGCGGCUCGAGCCCGGGUAAGUGUAAUUAGUCUGCAUGCCGCCGGGCGCCAUGCCUGCAGGUCGACUCUAGAAAACAUG", "values": [{"measurement": "binding signal", "setting": "[4]", "value": "1.21 log2 enrichment (interaction score)"}, {"measurement": "binding signal", "setting": "[5]", "value": "5.01 log2 enrichment (interaction score)"}, {"measurement": "binding signal", "setting": "[6]", "value": "4.87 log2 enrichment (interaction score)"}]}
{"sequence": "GGCUAGAACUAGUGGAUCCCCCGGCGCCCGGCGGCUCGAGCCCGGGUAAGUGUAAAUAGUCUGCAUGCCGCCGGGCGCCAUGCCUGCAGGUCGACUCUAGAAAACAUG", "values": [{"measurement": "binding signal", "setting": "[7]", "value": "2.51 log2 enrichment (interaction score)"}, {"measurement": "binding signal", "setting": "[8]", "value": "4.75 log2 enrichment (interaction score)"}, {"measurement": "binding signal", "setting": "[9]", "value": "2.79 log2 enrichment (interaction score)"}, {"measurement": "binding signal", "setting": "[1]", "value": "2.88 log2 enrichment (interaction score)"}, {"measurement": "binding signal", "setting": "[10]", "value": "2.9 log2 enrichment (interaction score)"}, {"measurement": "binding signal", "setting": "[11]", "value": "1.39 log2 enrichment (interaction score)"}, {"measurement": "binding signal", "setting": "[12]", "value": "6.07 log2 enrichment (interaction score)"}, {"measurement": "binding signal", "setting": "[13]", "value": "3.02 log2 enrichment (interaction score)"}, {"measurement": "binding signal", "setting": "[14]", "value": "4.11 log2 enrichment (interaction score)"}, {"measurement": "binding signal", "setting": "[15]", "value": "2.95 log2 enrichment (interaction score)"}, {"measurement": "binding signal", "setting": "[3]", "value": "2.85 log2 enrichment (interaction score)"}, {"measurement": "binding signal", "setting": "[5]", "value": "4.87 log2 enrichment (interaction score)"}]}
{"sequence": "GGCUAGAACUAGUGGAUCCCCCGGCGCCCGGCGGCUCGAGCCCGGGUAAGUGUACAUAGUCUGCAUGCCGCCGGGCGCCAUGCCUGCAGGUCGACUCUAGAAAACAUG", "values": [{"measurement": "binding signal", "setting": "[12]", "value": "2.45 log2 enrichment (interaction score)"}]}
{"sequence": "GGCUAGAACUAGUGGAUCCCCCGGCGCCCGGCGGCUCGAGCCCGGGUAAGUGUAAAUGGUCUGCAUGCCGCCGGGCGCCAUGCCUGCAGGUCGACUCUAGAAAACAUG", "values": [{"measurement": "binding signal", "setting": "[16]", "value": "2.6 log2 enrichment (interaction score)"}]}
{"sequence": "GGCUAGAACUAGUGGAUCCCCCGGCGCCCGGCGGCUCGAGCCCGGGUAAGUGUAAGUAGUCUGCAUGCCGCCGGGCGCCAUGCCUGCAGGUCGACUCUAGAAAACAUG", "values": [{"measurement": "binding signal", "setting": "[10]", "value": "1.42 log2 enrichment (interaction score)"}, {"measurement": "binding signal", "setting": "[4]", "value": "2.77 log2 enrichment (interaction score)"}]}
{"sequence": "GGCUAGAACUAGUGGAUCCCCCGGCGCCCGGCGGCUCGAGCCCGGGUAAGUGUAAAUUGUCUGCAUGCCGCCGGGCGCCAUGCCUGCAGGUCGACUCUAGAAAACAUG", "values": [{"measurement": "binding signal", "setting": "[7]", "value": "3.41 log2 enrichment (interaction score)"}, {"measurement": "binding signal", "setting": "[16]", "value": "6.74 log2 enrichment (interaction score)"}, {"measurement": "binding signal", "setting": "[17]", "value": "2.6 log2 enrichment (interaction score)"}]}
{"sequence": "GGCUAGAACUAGUGGAUCCCCCGGCGCCCGGCGGCUCGAGCCCGGGUAAGGGUAAAUAGUCUGCAUGCCGCCGGGCGCCAUGCCUGCAGGUCGACUCUAGAAAACAUG", "values": [{"measurement": "binding signal", "setting": "[15]", "value": "3.54 log2 enrichment (interaction score)"}]}
{"sequence": "GGCUAGAACUAGUGGAUCCCCCGGCGCCCGGCGGCUCGAGCCCGGGUAAGUGUGAAUAGUCUGCAUGCCGCCGGGCGCCAUGCCUGCAGGUCGACUCUAGAAAACAUG", "values": [{"measurement": "binding signal", "setting": "[3]", "value": "2.97 log2 enrichment (interaction score)"}]}
{"sequence": "GGCUAGAACUAGUGGAUCCCCCGGCGCCCGGCGGCUCGAGCCCGGGUAAGCGUAAAUAGUCUGCAUGCCGCCGGGCGCCAUGCCUGCAGGUCGACUCUAGAAAACAUG", "values": [{"measurement": "binding signal", "setting": "[11]", "value": "2.44 log2 enrichment (interaction score)"}, {"measurement": "binding signal", "setting": "[18]", "value": "3.24 log2 enrichment (interaction score)"}, {"measurement": "binding signal", "setting": "[15]", "value": "3.29 log2 enrichment (interaction score)"}]}
{"sequence": "GGCUAGAACUAGUGGAUCCCCCGGCGCCCGGCGGCUCGAGCCCGGGUAAGUGUCAAUAGUCUGCAUGCCGCCGGGCGCCAUGCCUGCAGGUCGACUCUAGAAAACAUG", "values": [{"measurement": "binding signal", "setting": "[19]", "value": "4.06 log2 enrichment (interaction score)"}]}
{"sequence": "GGCUAGAACUAGUGGAUCCCCCGGCGCCCGGCGGCUCGAGCCCGGGUAAGUCUAAAUAGUCUGCAUGCCGCCGGGCGCCAUGCCUGCAGGUCGACUCUAGAAAACAUG", "values": [{"measurement": "binding signal", "setting": "[20]", "value": "5.27 log2 enrichment (interaction score)"}]}
